The values below come from PubChem BioAssay (NCATS).

Each structure is given as a SMILES string. Inconclusive results are not listed. Activity calls are given as the source filed them. The call rests on the fitted dose curve; in most records, active means well fitted cell-killing curve with a large enough effect; inconclusive means small, poorly fitted or top-dose-only effect, or effect the other way; inactive means no such curve, though single readings can be large or run the other way.
Potency means the concentration at half of the fitted maximal effect.

A short description of this experiment: Quantitative High-Throughput drug screen in 47 multiple myeloma cell lines against the NCATS MIPE library collection: OCIMY1_PLB cell viability assay (AID 1918979). Further: nearly all actives have a fitted effect of over 35% in size.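 On viability: 100% = DMSO-only wells and 0% = cell-free media-only wells.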 The settings on record: OCI-MY1 myeloma viability, CellTiter-Glo ATP, 48 h; series mostly up to 45.8 µM; viability: at the top concentration. In short, it runs like this: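 ATP-based luminescence (CellTiter-Glo, 5 min RT incubation) quantified surviving cells following two days' treatment with MIPE 4.0 agents at 37 °C, 5% CO2.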
In general terms: In ATP-based viability assays light output follows the ATP content of the culture.
The viability is a read-out of living cells in per cent, often relative to untreated cells. Turning to `CC(C)[C@H](N)C(=O)OCCOCn1cnc2c(=O)[nH]c(N)nc21`, the “viability” value was 99.9% (inactive).

Regarding `C=CCc1cc(OC)c(O)c(C(=O)NCCO)c1`, the “viability” value is 110% (inactive).

Turning to `CC(=O)O[C@H]1C(=O)[C@@]2(C)C([C@H](OC(=O)c3ccccc3)[C@]3(O)C[C@H](OC(=O)[C@H](O)[C@@H](NC(=O)c4ccccc4)c4ccccc4)C(C)=C1C3(C)C)[C@]1(OC(C)=O)CO[C@@H]1C[C@@H]2O` (some centres not stated), the Potency is 18.7 nM (active).

Regarding `COc1cc(OC)c(C(=O)CCCN2CCCC2)c(OC)c1`, the “viability” value was 97.8% (inactive).

Take `CN1C(C(=O)Nc2ccccn2)=C(O)c2sccc2S1(=O)=O`: the “viability” value was 95.9% (inactive).

On to `CC1(C)CCC(C)(C)c2cc(NC(=O)c3ccc(C(=O)O)cc3)ccc21`, for which the “viability” value was 94.2% (inactive).

With `CN(C)C(=O)COC(=O)Cc1ccc(OC(=O)c2ccc(N=C(N)N)cc2)cc1`, the “viability” value was 86.9% (inactive).

Turning to `Cc1ccc(C)c(OCCCC(C)(C)C(=O)O)c1`, the “viability” value is 107% (inactive).

In the case of `CCN(CC)C(=S)SSC(=S)N(CC)CC`, the Potency is 23.5 nM (active).

Turning to `CCN(CC)CCOc1ccc(Cc2ccccc2)cc1`, the “viability” value is 101% (inactive).

`CCOc1cc(CC(=O)N[C@@H](CC(C)C)c2ccccc2N2CCCCC2)ccc1C(=O)O`: the “viability” value was 124% (inactive).

Take `COc1cc(C(C)=O)ccc1OCCCN1CCC(c2noc3cc(F)ccc23)CC1`: the “viability” value is 98.3% (inactive).

Take `CS(=O)(=O)OCCCCOS(C)(=O)=O`: the “viability” value was 103% (inactive).

In the case of `CN(c1nccc(=O)[nH]1)C1CCN(c2nc3ccccc3n2Cc2ccc(F)cc2)CC1`, the “viability” value was 114% (inactive).

With `CC(C)C[C@H](NC(=O)[C@H](Cc1ccccc1)NC(=O)c1cnccn1)B(O)O`, the Potency is 5.3 nM (active).

For the compound `O=C(NCCO[N+](=O)[O-])c1cccnc1`, the “viability” value is 104% (inactive).

For the compound `Cc1ccc(NC(=O)c2ccc(CN3CCN(C)CC3)cc2)cc1Nc1nccc(-c2cccnc2)n1`, the “viability” value was 100% (inactive).
